Test results as given in PubChem BioAssay (NCATS).
Inconclusive results are not listed. Active and inactive are the calls of the source. Unless noted, the call rests on the fitted dose curve; in most records, active means well fitted curve in either direction with a large enough effect (not every such curve was filed as active); inconclusive means small, poorly fitted or top-dose-only effect, or another doubt; inactive means flat fitted curve, though single readings scatter.

Legend:
[1] = target: Lysosomal acid glucosylceramidase (Homo sapiens) (UniProt P04062); experiment: Glucocerebrosidase-p2 (AID 348; in the data active means potency below about 10 µM; further: potency means the concentration at half of the fitted maximal effect); conditions: purified GBA, blue fluorogenic substrate, 40 min
In short: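 Compounds titrated from 0.6 nM upwards against 0.2 nM enzyme in pH 5.9 citric acid/KH2PO4, taurocholate, tween-20; blue fluorogenic substrate 80 uM, 40 min room temperature, stopped and read Ex 365/Em 440 for AC50.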

[2] = AP1 Signaling Pathway (AID 357); conditions: ME-180 AP-1-bla reporter, EGF-induced, beta-lactamase ratio, 5 h; at 7.69 µM (top of the series) unless noted; further: on the % scale 0 is the no-effect control and ±100 the full control effect
In short: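 ME-180 cells with beta-lactamase reporter under AP-1 response element, stimulated with EC50 EGF; compounds tested in titration series, 5 h at 37 °C. CCF4 substrate added 2.5 h at room temperature; 460/530 nm emission ratio gave %activity and AC50.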

[3] = NFAT Signaling Pathway (AID 444); conditions: Jurkat NFAT-bla M1, carbachol, beta-lactamase ratio, 5 h; at 7.69 µM (top of the series) unless noted;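 further: carbachol stimulus at about its EC50 of 1 µM final; on the % scale 0 is the no-effect control and ±100 the full control effect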
In short: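 Read-out: CCF4 FRET ratio (460 nm/530 nm) after 1 h RT dye loading, used for %activity and AC50 from titration series. Cells: Jurkat NFAT-β-lactamase/M1 line, treated with compound plus 1 uM carbachol for 5 h, 37 °C.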

[4] = Stat Signaling Pathway (AID 446); conditions: ME-180 SIE beta-lactamase reporter, IL-6 stimulated, 5 h; at 7.69 µM (top of the series) unless noted;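 further: ME-180 cervical cancer cells given 40 pM IL-6 alongside compound; SIE-controlled beta-lactamase reporter measured as 460/530 nm FRET emission ratio; on the % scale 0 is the no-effect control and ±100 the full control effect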
In short: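 Reporter line: ME-180 cervical carcinoma, SIE-beta-lactamase. Treatment: compound with 40 pM IL-6, 5 hrs, 37 C, in low-serum OPTI-MEM with 10 mM HEPES pH 7.3. Detection: 460/530 nm fluorescence.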

[5] = target: Glucocorticoid receptor (Homo sapiens) (UniProt P04150); experiment: GR-GFP Redistribution (AID 450;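 active means compounds whose dose series gives a full or clear partial fitted curve of increased nuclear translocation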; further: potency means the concentration at half of the fitted maximal effect); conditions: U2OS GR-GFP nuclear translocation, laser cytometry, 2 h
[6] = target: Glucocorticoid receptor (Homo sapiens) (UniProt P04150); experiment: GR-EFC Redistribution (AID 451; calls by dose curve; further: potency means the concentration at half of the fitted maximal effect); conditions: CHO-K1 GR-EFC translocation, beta-gal luminescence, 2 h
In short: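 Translocation of GR-ED fusion to nuclear EA restores b-gal, read by luminescence after 1 h room-temperature detection. Engineered CHO-K1 biosensor cells, 1,000/well, exposed 2 h at 37 C to titrations up to 46 uM final.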

[7] = target: Mitogen-activated protein kinase 10 (Mus musculus) (UniProt Q61831); experiment: JNK3 AlphaScreen Assay (AID 530); conditions: JNK3 lysate, c-Jun phosphorylation; series mostly up to 57.1 µM;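 further: kinase came from lysate of stimulated human HepG2 cells; signal reports phosphorylation of biotinylated GST-cJun 1-79 at Ser73 with 10 µM ATP; on the % scale 0 is the no-effect control and ±100 the full control effect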
In short: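 Room-temperature AlphaScreen kinase assay; pre-activated HepG2 lysate as JNK3 source, biotin-GST-cJun(1-79) substrate, 10 uM ATP, compound 15 min preincubation.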

[8] = target: 3',5'-cyclic-AMP phosphodiesterase 4B (Homo sapiens) (UniProt Q07343); experiment: qHTS Assay for Inhibitors of PDE-IV (AID 607; active means well fitted activation curve with a large enough effect in the main read-out, with a control signal flat, not every such curve was filed as active; further: % of control where 0% means no effect); conditions: HEK293 ACTOne CNG channel cells, membrane potential fluorescence; series mostly up to 22.9 µM
In short: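 Cell-based read-out of cAMP via a modified cyclic nucleotide-gated channel and membrane potential dye (535/590 nm) in HEK293 cells expressing PDE4 endogenously. Compounds tested up to 22.9 uM final; 100 uM RO 20-1724 reference.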

[9] = Primary qHTS for small molecule stabilizers of the endoplasmic reticulum resident proteome: Secreted ER Calcium Modulated Protein (SERCaMP) assay (AID 1508630; active means well fitted curve in the direction sought with a large enough effect; an effect the other way counts as inactive or inconclusive; further: on the % scale 0 is the no-effect control and ±100 the full control effect); conditions: SH-SY5Y GLuc-SERCaMP (Gaussia luciferase released on ER calcium loss) secretion, thapsigargin, luminescence; series mostly up to 38.4 µM
In short: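 GLuc-SERCaMP-expressing SH-SY5Y cells, pretreated 16 h with compound, are challenged with thapsigargin to empty ER calcium stores; after 4 h, coelenterazine is added directly to the medium and luminescence is imaged.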

[10] = target: Cytochrome P450 3A4 (Homo sapiens) (UniProt P08684); experiment: qHTS Assay for Activators of Cytochrome P450 3A4 (AID 885; active means well fitted curve in the direction sought with a large enough effect; an effect the other way counts as inactive or inconclusive; further: nearly all actives have a fitted effect of over 65% in size); conditions: recombinant CYP3A4, Luciferin-PPXE luminescence, 60 min; series mostly up to 57.1 µM
In short: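 Signal was normalized against complete inhibition by 57 uM ketoconazole. The reaction used 20nM CYP3A4 with 25uM Luciferin-PPXE, 10-min compound preincubation and a 60-min NADPH-supported step at RT.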

[11] = qHTS Assay for Identification of Small Molecule Agonists for Hypoxia Response Element Signaling Pathway (AID 914; active means well fitted activation curve with a large enough effect in the signal ratio, with a control signal flat, not every such curve was filed as active; the % refers to the signal ratio; further: % of control where 0% means no effect); conditions: ME-180 (cervical carcinoma) HRE-bla reporter, beta-lactamase ratio, CoCl2, 17 h; activation: active compounds read high
In short: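 AC50 values come from titration-series %Activity, taken as the 460/530nm ratio of CCF4 fluorescence (excitation 405nm). CellSensor HRE-bla ME-180 cells were treated 17 hours at 37 C with compound plus an EC50 level of CoCl2.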

Chain of 3',5'-cyclic-AMP phosphodiesterase 4B (Homo sapiens) (Q07343 whole entry, looked up): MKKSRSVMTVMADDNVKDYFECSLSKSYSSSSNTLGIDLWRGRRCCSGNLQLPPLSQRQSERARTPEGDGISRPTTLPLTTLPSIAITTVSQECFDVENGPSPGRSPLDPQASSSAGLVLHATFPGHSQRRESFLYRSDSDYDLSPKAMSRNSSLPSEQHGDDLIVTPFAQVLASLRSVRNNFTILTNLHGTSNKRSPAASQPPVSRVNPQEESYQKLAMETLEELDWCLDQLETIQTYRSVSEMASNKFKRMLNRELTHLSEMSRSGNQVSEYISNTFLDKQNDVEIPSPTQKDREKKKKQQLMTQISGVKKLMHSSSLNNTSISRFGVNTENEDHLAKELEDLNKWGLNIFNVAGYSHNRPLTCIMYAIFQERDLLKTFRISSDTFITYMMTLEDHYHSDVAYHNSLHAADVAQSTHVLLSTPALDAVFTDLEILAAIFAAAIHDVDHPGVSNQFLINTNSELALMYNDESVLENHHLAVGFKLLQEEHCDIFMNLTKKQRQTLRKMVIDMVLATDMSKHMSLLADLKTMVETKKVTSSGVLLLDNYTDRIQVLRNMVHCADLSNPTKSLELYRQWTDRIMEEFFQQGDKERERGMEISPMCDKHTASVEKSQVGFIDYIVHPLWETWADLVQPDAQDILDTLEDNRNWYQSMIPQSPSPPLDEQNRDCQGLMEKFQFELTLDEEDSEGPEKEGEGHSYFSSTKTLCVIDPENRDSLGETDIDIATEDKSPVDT
Chain of Lysosomal acid glucosylceramidase (Homo sapiens) (P04062 whole entry, looked up): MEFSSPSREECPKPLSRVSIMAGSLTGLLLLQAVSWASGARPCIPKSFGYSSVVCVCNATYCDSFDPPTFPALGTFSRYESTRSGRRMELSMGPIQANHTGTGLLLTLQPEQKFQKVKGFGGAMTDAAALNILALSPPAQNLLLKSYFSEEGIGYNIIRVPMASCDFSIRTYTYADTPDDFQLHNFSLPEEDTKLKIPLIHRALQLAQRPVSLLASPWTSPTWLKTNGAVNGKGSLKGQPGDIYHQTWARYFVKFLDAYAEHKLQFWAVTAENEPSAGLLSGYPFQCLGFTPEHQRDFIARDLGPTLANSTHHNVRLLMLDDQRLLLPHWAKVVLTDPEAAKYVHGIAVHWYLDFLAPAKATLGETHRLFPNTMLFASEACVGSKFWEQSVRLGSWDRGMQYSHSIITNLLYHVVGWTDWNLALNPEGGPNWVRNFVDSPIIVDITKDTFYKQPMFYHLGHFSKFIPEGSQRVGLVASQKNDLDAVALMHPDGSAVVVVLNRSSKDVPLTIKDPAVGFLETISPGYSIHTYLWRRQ
Chain of Glucocorticoid receptor (Homo sapiens) (P04150 whole entry, looked up, the tested form may be a part): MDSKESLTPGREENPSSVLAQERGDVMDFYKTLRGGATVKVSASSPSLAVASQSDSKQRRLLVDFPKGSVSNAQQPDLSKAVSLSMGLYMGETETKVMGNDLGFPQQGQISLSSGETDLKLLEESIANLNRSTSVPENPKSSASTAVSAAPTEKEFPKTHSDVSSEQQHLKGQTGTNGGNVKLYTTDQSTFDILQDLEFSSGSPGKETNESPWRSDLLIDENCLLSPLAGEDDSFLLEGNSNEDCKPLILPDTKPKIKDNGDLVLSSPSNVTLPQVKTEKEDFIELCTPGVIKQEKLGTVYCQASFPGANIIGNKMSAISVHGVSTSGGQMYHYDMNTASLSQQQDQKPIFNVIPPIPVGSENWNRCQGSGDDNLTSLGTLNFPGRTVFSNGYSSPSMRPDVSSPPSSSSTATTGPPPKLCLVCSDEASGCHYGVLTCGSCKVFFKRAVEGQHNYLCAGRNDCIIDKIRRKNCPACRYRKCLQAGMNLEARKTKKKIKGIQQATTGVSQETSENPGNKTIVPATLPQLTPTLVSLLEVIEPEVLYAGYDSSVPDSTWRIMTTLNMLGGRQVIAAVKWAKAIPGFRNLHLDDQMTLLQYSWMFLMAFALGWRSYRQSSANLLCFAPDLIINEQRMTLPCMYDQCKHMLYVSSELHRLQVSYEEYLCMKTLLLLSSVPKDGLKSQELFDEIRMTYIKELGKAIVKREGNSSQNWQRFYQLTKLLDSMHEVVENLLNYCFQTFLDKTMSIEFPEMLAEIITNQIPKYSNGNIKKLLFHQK
Chain of Cytochrome P450 3A4 (Homo sapiens) (P08684 whole entry, looked up): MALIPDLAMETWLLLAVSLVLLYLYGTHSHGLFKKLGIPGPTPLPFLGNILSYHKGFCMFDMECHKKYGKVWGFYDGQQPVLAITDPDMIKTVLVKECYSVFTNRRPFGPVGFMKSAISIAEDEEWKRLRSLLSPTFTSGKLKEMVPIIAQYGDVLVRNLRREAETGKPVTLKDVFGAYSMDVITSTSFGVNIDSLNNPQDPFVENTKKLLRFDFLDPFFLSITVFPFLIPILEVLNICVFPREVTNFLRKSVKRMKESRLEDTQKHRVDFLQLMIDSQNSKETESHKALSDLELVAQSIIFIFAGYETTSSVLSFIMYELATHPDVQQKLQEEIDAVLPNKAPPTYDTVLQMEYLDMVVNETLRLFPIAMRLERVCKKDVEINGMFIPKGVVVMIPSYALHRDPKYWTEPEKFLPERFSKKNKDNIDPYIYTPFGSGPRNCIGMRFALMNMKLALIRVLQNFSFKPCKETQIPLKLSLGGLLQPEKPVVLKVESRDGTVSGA

COc1ncc2nc(-c3ccc(F)cc3)c(=O)n(CCC#N)c2n1
inactive: Potency [1] > 11.4 µM | activity change, negative = inhibition [2] 13.2% | activity change, negative = inhibition [3] -5.63% | activity, negative = inhibition [4] -0.246% | Potency [5] > 9.22 µM | Potency [6] > 46 µM | Potency [7] | Potency [8] | outcome [9]

COc1ncc2nc(CCc3ccccc3)c(=O)n(Cc3cccs3)c2n1
inactive: Potency [1] > 11.4 µM | activity change, negative = inhibition [2] -2.76% | activity change, negative = inhibition [3] -5.02% | activity, negative = inhibition [4] -3.9% | Potency [5] > 9.22 µM | Potency [6] > 46 µM | Potency [7] | outcome [9]

COc1ccccc1CCn1c(=O)c(C)nc2cncnc21
inactive: Potency [1] > 11.4 µM | activity change, negative = inhibition [2] -13.2% | activity change, negative = inhibition [3] 6.15% | activity, negative = inhibition [4] -13.1% | Potency [5] > 9.22 µM | Potency [6] > 46 µM | Potency [7] | Potency [8] | outcome [9]

O=c1c(-c2ccc(Cl)cc2)nc2cncnc2n1Cc1ccccc1
inactive: Potency [1] > 11.4 µM | activity change, negative = inhibition [2] -10.4% | activity change, negative = inhibition [3] -17% | activity, negative = inhibition [4] -3.39% | Potency [5] > 9.22 µM | Potency [6] > 46 µM | Potency [7] | Potency [8] | Potency [10] | activation [11] -4.75% | outcome [9]

COc1ccc(Oc2ncc3ncc(=O)n(CCC#N)c3n2)cc1
inactive: Potency [1] > 11.4 µM | activity change, negative = inhibition [2] -11.3% | activity change, negative = inhibition [3] -5.59% | activity, negative = inhibition [4] -8.02% | Potency [5] > 9.22 µM | Potency [6] > 46 µM | Potency [7] | outcome [9]

COc1cccc(Cn2c(=O)c(-c3cc(F)cc(F)c3)nc3cnc(OC)nc32)c1
inactive: Potency [1] > 11.4 µM | activity change, negative = inhibition [2] -16.9% | activity change, negative = inhibition [3] -18.1% | activity, negative = inhibition [4] -4.81% | Potency [5] > 9.22 µM | Potency [6] > 46 µM | Potency [7] | Potency [8] | outcome [9]

COc1ccc(Oc2ncc3ncc(=O)n(Cc4cccc(OC)c4)c3n2)cc1
inactive: Potency [1] > 11.4 µM | activity change, negative = inhibition [2] -25.4% | activity change, negative = inhibition [3] -6.25% | activity, negative = inhibition [4] -3% | Potency [5] > 9.22 µM | Potency [6] > 46 µM | Potency [7] | Potency [8] | outcome [9]

Cn1c(=O)c(-c2cc(F)cc(F)c2)nc2cnc(Oc3cccc(Cl)c3)nc21
inactive: Potency [1] > 11.4 µM | activity change, negative = inhibition [2] -16% | activity change, negative = inhibition [3] -4.07% | activity, negative = inhibition [4] 7.63% | Potency [5] > 9.22 µM | Potency [6] > 46 µM | Potency [7] | Potency [8] | outcome [9]
